Experimental findings from PubChem BioAssay are described below.

Experiment [1] in a line: HepG2 liver cancer cell viability effects, profiling panel, resazurin fluorescence, 24 h, PK04 Diversity Set (AID 1172). Also: test concentration not given here. The settings on record: higher = more signal.
The nature of experiment [2]: basal S. cerevisiae growth modulation, no modifier, primary screen, OD600, strain BY4716, 24 h, basal condition (AID 1173). The settings on record: OD600, 24 h, higher = more signal, called active from +8 up or from −8 down.
Experiment [3] in a line: MM1S myeloma cell viability, profiling panel, resazurin fluorescence, basal, 24 h, PK04 Diversity Set (AID 1174). Also: test concentration not given here. The settings on record: higher = more signal, called active from +8 up or from −8 down. For orientation: The colour change of resazurin is a common sign of viable cells or microbes.
The target in experiment [4] is Dihydroorotate dehydrogenase (quinone), mitochondrial (Plasmodium falciparum (isolate 3D7)) (UniProt Q08210). Description: PfDHODH enzyme inhibitors, primary screen, biochemical, C-terminal His tag, absorbance 600 nm (AID 1175).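 Also: recombinant parasite enzyme with a five histidine tag at its C terminus; test concentration not given here.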 The settings on record: DCIP absorbance 600 nm, higher = more signal, called active from +8 up or from −8 down.
The nature of experiment [5]: P. aeruginosa biofilm formation inhibitors, primary screen, strain PAO1, LB-PBS medium, absorbance 600 nm (AID 1176). Also: test concentration not given here. The settings on record: P. aeruginosa PAO1 growth/biofilm, A600, 12 h; higher = more signal.
The nature of experiment [6]: S. cerevisiae RM11-1a growth modifiers, primary screen, strain RM11-1a, OD600, basal, 24 h (AID 1177).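 Also: cultures grown under basal conditions with no added stressor; test concentration not given here.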 The settings on record: OD600, 24 h, higher = more signal, called active from +8 up or from −8 down.
Experiment [7] in a line: E. coli acrAB mutant growth effects, primary screen, E. coli filamentation inducers, strain DRC39, OD650, 24 h (AID 1178).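 Also: growth measured as culture turbidity by optical density at 650 nm; test concentration not given here.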 The settings on record: higher = more signal, called active from +8 up or from −8 down.
Experiment [8] can be described thus: E. coli acrAB mutant growth effects, primary screen, E. coli filamentation inducers, strain DRC39, OD650, 48 h (AID 1179).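 Also: screen aims at cell division blockers that make cells filament.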 The settings on record: E. coli DRC39 delta-acrAB growth, higher = more signal, called active from +8 up or from −8 down.
Experiment [9] is described as follows: RPMI8226 myeloma cell viability, profiling panel, resazurin fluorescence, basal, 24 h, PK04 Diversity Set (AID 1180).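 Also: RPMI8826 multiple myeloma cell line at 5000 cells per well; test concentration not given here.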 The settings on record: higher = more signal.
In experiment [10] the target is E3 ubiquitin-protein ligase XIAP (Homo sapiens) (UniProt P98170). Description: XIAP binders, primary screen, biophysical, small-molecule microarray, fluorescence 635 nm (AID 1181).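 Also: score merges 667 nm emission and signal to noise over triplicate slides.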 The settings on record: small-molecule microarray binding, higher = more signal.

Active and inactive are the calls of the source. Unless noted, no rule for the calls is given here.

Sequence of E3 ubiquitin-protein ligase XIAP (Homo sapiens) (P98170 whole entry, looked up): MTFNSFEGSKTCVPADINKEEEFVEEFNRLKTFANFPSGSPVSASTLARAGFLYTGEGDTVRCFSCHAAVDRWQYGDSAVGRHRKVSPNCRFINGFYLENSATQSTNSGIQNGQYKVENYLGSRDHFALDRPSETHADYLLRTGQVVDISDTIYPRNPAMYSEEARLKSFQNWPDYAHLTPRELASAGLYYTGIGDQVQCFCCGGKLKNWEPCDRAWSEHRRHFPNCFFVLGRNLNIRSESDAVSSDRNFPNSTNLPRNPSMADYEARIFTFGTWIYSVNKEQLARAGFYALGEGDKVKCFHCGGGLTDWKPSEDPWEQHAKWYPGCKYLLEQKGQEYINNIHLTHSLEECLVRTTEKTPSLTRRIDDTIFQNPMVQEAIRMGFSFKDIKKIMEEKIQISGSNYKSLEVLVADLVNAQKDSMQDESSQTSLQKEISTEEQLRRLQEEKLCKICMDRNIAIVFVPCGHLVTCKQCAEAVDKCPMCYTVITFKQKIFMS
Sequence of Dihydroorotate dehydrogenase (quinone), mitochondrial (Plasmodium falciparum (isolate 3D7)) (Q08210 whole entry, looked up): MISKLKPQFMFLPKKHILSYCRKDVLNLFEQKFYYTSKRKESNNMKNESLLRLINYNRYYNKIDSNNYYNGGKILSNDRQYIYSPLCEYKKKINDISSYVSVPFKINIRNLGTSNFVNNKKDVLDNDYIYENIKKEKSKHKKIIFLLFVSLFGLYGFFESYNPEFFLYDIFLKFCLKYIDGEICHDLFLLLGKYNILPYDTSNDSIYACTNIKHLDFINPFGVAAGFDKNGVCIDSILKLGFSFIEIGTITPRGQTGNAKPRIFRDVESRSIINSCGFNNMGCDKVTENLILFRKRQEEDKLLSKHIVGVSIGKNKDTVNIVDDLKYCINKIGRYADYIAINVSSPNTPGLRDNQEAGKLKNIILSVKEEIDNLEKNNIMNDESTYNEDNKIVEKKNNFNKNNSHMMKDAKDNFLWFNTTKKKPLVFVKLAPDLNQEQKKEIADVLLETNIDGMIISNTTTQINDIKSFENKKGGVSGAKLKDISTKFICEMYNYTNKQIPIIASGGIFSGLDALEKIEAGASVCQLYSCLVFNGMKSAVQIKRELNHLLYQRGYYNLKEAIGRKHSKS

Consider `COCCOC(=O)N1C(=O)[C@@]2(c3cc(C#CCCO)ccc31)[C@H](C(=O)NC[C@H](O)c1ccccc1)[C@H]1C(=O)O[C@H](c3ccccc3)[C@H](c3ccccc3)N1[C@@H]2c1ccc(OCCO)cc1`, for which the z-score in [1] is 0.76; in experiment [2], 0.757 (inactive); in experiment [3] it was 0.857 (inactive); in [5] it was 1.75 (inactive); in experiment [6], 1.21 (inactive); in [7], 0.696 (inactive). In addition, the z-score was -0.567 (inactive) in experiment [8] and 1.43 in [9]. In addition, the composite z-score in experiment [4] was -0.689 (inactive); in experiment [10], 0.275.
For `O=C(NCC(O)CO)[C@]1(CCS(=O)(=O)c2ccccc2)N=C(c2ccc(OCCCO)cc2)O[C@@H]1c1ccccc1` (stereo not given in full), the z-score in [1] was -0.015; in [2], 0.53 (inactive); in experiment [3] it was -0.57 (inactive); in [5] it was 0.193 (inactive); in experiment [6], -0.702 (inactive); in experiment [7] it was -0.0686 (inactive). Further, the z-score in [8] was -0.276 (inactive); in experiment [9], 0.0882. For the same compound, the composite z-score in experiment [4] is -0.162 (inactive); in [10], -0.0203.
Take `C=CCOC(=O)[C@@H]1[C@H]2C(=O)O[C@H](c3ccccc3)[C@H](c3ccccc3)N2[C@H](c2ccc(OCCOC(=O)[C@H]3C[C@H]4C(=O)N[C@@H](Cc5ccccc5)C(=O)N4[C@H]3c3ccc(O)cc3)cc2)[C@@]12C(=O)Nc1ccc(I)cc12`: the z-score was -0.0291 in [1]; -0.149 (inactive) in experiment [2]; -1.98 (inactive) in [3]; 0.932 (inactive) in [5]; 2.52 (inactive) in experiment [6]; -1.52 (inactive) in [7]. The values for the z-score in experiment [8] and in [9] were -1.06 (inactive) and -1.01, respectively. In addition, the composite z-score in [4] is -8.55 (active); in experiment [10] it was -0.187.
Regarding `COCC1=C([C@H](O)CCc2ccccc2)[C@H](CO)[C@@H]2C(=O)N(Cc3ccccc3)C(=O)[C@@H]2C1`, the z-score in [1] was -0.062; in [2], -1.55 (inactive); in experiment [3], 0.0871 (inactive); in experiment [5], -0.295 (inactive); in experiment [6], 0.723 (inactive); in experiment [7], 1.09 (inactive). The results for the z-score in [8] and in experiment [9] were 0.738 (inactive) and 0.449, respectively. In addition, the figures for the composite z-score in [4] and in experiment [10] were -1.91 (inactive) and -0.031, respectively.
With `CC(C)(C)OC(=O)CC[C@@]1(C(=O)N2CCOCC2)N=C(c2ccc(OCCCO)cc2)O[C@@H]1c1ccccc1N=[N+]=[N-]`, the z-score was 0.725 in experiment [1]; 0.297 (inactive) in [2]; -0.894 (inactive) in [3]; -0.596 (inactive) in experiment [5]; 1.1 (inactive) in [6]; 0.611 (inactive) in experiment [7]. Further, the z-score is 1.52 (inactive) in experiment [8] and 0.066 in [9]. The composite z-score is 0.668 (inactive) in experiment [4] and 0.205 in experiment [10].
With `CN1C(=O)C2C=CC(C(O)C(C)(C)C)N(Nc3ccccc3)C2C1=O` (stereo not given), the z-score in [1] was -0.376; in [2], 0.66 (inactive); in experiment [3], -0.281 (inactive); in [5], 0.695 (inactive); in [6], 0.0609 (inactive); in experiment [7], -0.568 (inactive). In addition, the z-score in experiment [8] is 0.108 (inactive); in experiment [9], -0.444. Besides, the composite z-score in experiment [4] was -0.702 (inactive); in experiment [10], 0.621.
Take `C=C(CCCC)/C(=C/C[C@H](OC(C)=O)c1ccc(CO)o1)c1cc(C(=O)OC)ccc1OC`: the z-score in experiment [1] is -0.577; in experiment [2], -0.31 (inactive); in experiment [3], -0.871 (inactive); in [5], 0.0842 (inactive); in experiment [6] it was 0.0837 (inactive); in experiment [7] it was -0.729 (inactive). For the same compound, the z-score is -0.776 (inactive) in experiment [8] and -0.641 in [9]. The values for the composite z-score in experiment [4] and in experiment [10] were -2.01 (inactive) and -0.322, respectively.
Regarding `CCOC(=O)C[C@H]1[C@H](OC(=O)c2ccccc2-c2ccccc2)[C@@H](NC(=O)c2ccc(-c3ccccc3)cc2)c2cc(OCCCO)ccc2N1C(=O)c1ccccc1`, the z-score in experiment [1] is -0.607; in experiment [2], 0.579 (inactive); in experiment [3], 0.633 (inactive); in experiment [5] it was -0.341 (inactive); in experiment [6] it was 1.61 (inactive); in experiment [7], 1.39 (inactive). For the same compound, the z-score in experiment [8] was 0.53 (inactive); in experiment [9] it was 0.608. Besides, the composite z-score in experiment [4] is 1.03 (inactive); in experiment [10], -0.121.
As for `O=C1c2ccccc2[C@](Cc2ccccc2I)(C(=O)O)[C@H](c2ccc(CO)cc2)N1Cc1ccccc1C(F)(F)F`, the z-score is 1.02 in [1]; -0.874 (inactive) in experiment [2]; 0.283 (inactive) in experiment [3]; -0.0528 (inactive) in [5]; 0.893 (inactive) in experiment [6]; -0.0217 (inactive) in experiment [7]. Further, the values for the z-score in experiment [8] and in [9] were -0.0555 (inactive) and 0.0019, respectively. Besides, the composite z-score in experiment [4] was 0.833 (inactive); in [10] it was 0.12.
